Reference: publication PMC7862700, “An all-to-all approach to the identification of sequence-specific readers for epigenetic DNA modifications on cytosine”

What was measured:
Assay in all cases: DAPPL (digital affinity profiling via proximity ligation, sequencing); 10 mM Tris-HCl pH 7.5, 50 mM NaCl, 1 mM DTT, 4% glycerol, room temperature, 30 min; GST-TFs on glutathione beads, 16-mer random dsDNA library, 0.1% formaldehyde crosslink after washing; high values mean tight binding
FLI1 = target: T1, FLI1 (Homo sapiens, UniProt Q01543 1-452); conditions: protein: recombinant; tags: N-terminal GST; dsDNA, one strand shown
T1 sequence: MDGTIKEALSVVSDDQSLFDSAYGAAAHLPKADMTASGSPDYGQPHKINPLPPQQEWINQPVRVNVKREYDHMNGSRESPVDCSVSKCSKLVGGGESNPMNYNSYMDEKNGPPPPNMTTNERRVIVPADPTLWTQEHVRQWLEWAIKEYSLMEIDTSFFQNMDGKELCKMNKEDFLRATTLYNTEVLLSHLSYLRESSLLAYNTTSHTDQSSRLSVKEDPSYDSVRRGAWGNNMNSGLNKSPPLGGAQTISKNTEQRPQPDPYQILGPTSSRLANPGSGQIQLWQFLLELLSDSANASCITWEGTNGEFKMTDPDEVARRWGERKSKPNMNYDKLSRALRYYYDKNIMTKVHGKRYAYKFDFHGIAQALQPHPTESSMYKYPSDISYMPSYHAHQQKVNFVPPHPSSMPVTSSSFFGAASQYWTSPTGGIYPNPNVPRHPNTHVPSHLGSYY
Procedure, shortened: (§1)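 In yeast, human transcription factors were expressed with a GST fusion, then pulled down on glutathione beads and given DNA barcodes. Pooled with a tag-only sample, they were exposed to 200 nmole of a 16-mer random double-stranded DNA library (Tris/NaCl/DTT/glycerol buffer, room temperature, 30 min), washed, crosslinked with 0.1% formaldehyde, proximity-ligated using BsaI/T4 ligase for 1 h at 37 °C, PCR-amplified and read on an Illumina NextSeq500. Each hexamer's frequency of reads for a factor, divided by the matching frequency for the tag-only sample, gives the binding signal.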

ELF1 = ELF1 (Homo sapiens, UniProt P32519 1-619); conditions: protein: recombinant; tags: N-terminal GST; dsDNA, one strand shown
Procedure, shortened: as §1

ELK3 = target: T2, ELK3 (Homo sapiens, UniProt P41970 1-407); conditions: protein: recombinant; tags: N-terminal GST; dsDNA, one strand shown
T2 sequence: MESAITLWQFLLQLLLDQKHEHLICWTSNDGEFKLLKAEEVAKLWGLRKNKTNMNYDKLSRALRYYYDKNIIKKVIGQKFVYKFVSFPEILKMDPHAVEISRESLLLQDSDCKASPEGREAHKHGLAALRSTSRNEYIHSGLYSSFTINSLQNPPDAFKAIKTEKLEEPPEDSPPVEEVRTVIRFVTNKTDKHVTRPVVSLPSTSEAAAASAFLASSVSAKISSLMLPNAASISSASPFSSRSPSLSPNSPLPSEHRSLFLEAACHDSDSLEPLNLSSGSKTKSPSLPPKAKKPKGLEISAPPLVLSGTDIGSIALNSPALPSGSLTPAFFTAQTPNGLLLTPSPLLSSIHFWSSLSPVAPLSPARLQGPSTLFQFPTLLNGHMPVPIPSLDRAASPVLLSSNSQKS
Procedure, shortened: as §1

ETV2 = target: T3, ETV2 (Homo sapiens, UniProt O00321 1-342); conditions: protein: recombinant; tags: N-terminal GST; dsDNA, one strand shown
T3 sequence: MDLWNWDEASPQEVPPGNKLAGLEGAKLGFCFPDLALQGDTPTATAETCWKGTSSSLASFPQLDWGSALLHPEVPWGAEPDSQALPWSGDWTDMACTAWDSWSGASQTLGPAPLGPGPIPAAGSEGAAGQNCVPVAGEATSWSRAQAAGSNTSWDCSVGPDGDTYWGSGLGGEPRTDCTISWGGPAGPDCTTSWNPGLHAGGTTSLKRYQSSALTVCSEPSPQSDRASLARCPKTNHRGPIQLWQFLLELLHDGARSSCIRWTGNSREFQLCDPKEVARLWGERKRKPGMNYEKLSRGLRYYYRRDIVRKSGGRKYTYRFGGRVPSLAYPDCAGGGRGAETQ
Procedure, shortened: as §1

HSF1 = HSF1 (Homo sapiens, UniProt Q00613 1-529); conditions: protein: recombinant; tags: N-terminal GST; chain copies: 3; dsDNA, one strand shown
Procedure, shortened: as §1

SPI1 = SPI1 (Homo sapiens, UniProt P17947 1-270); conditions: protein: recombinant; tags: N-terminal GST; dsDNA, one strand shown
Procedure, shortened: as §1

ELK4 = target: T4, ELK4 (Homo sapiens, UniProt P28324-2 1-405); conditions: protein: recombinant; tags: N-terminal GST; dsDNA, one strand shown
T4 sequence: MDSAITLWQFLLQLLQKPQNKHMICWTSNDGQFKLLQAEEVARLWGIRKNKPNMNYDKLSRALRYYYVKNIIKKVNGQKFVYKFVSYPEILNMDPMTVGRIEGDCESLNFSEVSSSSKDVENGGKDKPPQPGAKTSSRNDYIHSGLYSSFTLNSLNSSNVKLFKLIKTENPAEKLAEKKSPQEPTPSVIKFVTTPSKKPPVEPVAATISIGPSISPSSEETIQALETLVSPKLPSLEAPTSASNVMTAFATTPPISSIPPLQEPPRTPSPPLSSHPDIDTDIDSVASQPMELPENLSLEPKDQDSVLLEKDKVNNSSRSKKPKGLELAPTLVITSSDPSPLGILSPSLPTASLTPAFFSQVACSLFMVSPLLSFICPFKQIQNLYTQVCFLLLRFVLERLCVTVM
Procedure, shortened: as §1

ETV3L = target: T5, ETV3L (Homo sapiens, UniProt Q6ZN32 1-361); conditions: protein: recombinant; tags: N-terminal GST; dsDNA, one strand shown
T5 sequence: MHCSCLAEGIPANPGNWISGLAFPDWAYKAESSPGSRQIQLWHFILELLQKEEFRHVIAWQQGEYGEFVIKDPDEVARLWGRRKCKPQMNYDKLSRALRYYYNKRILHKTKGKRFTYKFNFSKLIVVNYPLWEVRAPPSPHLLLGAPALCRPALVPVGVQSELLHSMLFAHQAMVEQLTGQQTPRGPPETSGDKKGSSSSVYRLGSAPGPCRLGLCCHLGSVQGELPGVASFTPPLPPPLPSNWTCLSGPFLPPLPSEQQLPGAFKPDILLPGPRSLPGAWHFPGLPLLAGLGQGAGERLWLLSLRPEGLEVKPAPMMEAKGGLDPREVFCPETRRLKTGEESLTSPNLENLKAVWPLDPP
Procedure, shortened: as §1

ETV7 = target: T6, ETV7 (Homo sapiens, UniProt Q9Y603 1-341); conditions: protein: recombinant; tags: N-terminal GST; dsDNA, one strand shown
T6 sequence: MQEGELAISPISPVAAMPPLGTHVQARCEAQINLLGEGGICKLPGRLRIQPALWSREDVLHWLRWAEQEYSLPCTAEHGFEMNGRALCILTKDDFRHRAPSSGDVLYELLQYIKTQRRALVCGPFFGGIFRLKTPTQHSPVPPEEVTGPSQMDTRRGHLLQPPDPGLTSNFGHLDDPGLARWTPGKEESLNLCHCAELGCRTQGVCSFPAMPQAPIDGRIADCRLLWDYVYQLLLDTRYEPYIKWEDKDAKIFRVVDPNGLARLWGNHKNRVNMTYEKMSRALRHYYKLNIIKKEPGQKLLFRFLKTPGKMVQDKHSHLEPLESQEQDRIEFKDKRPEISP
Procedure, shortened: as §1

ELF5 = target: T7, ELF5 (Homo sapiens, UniProt Q9UKW6-2 1-255); conditions: protein: recombinant; tags: N-terminal GST; dsDNA, one strand shown
T7 sequence: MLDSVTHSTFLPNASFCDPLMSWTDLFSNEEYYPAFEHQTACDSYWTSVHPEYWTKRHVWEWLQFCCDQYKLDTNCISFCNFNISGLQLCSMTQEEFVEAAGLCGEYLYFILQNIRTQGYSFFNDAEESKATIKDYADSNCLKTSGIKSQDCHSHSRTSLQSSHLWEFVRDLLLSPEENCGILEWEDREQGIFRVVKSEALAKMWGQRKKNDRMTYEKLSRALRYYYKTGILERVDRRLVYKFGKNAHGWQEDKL
Procedure, shortened: as §1

ETV6 = ETV6 (Homo sapiens, UniProt P41212 1-452); conditions: protein: recombinant; tags: N-terminal GST; dsDNA, one strand shown
Procedure, shortened: as §1

Sequence of HSF1 (Q00613 whole entry): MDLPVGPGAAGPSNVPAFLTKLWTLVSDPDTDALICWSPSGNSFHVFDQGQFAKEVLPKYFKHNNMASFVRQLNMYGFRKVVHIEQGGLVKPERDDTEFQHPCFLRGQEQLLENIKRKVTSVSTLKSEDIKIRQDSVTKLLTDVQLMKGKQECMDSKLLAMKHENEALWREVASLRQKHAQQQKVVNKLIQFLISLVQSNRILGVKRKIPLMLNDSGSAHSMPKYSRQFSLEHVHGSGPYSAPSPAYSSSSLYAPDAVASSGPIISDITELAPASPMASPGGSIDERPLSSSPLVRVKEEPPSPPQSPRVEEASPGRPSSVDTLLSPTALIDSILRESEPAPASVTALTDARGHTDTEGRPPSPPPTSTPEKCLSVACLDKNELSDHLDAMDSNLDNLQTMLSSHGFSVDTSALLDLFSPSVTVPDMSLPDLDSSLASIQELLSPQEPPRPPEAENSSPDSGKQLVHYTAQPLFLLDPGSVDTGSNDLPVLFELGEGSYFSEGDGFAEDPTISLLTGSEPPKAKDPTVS
Sequence of ELF1 (P32519 whole entry): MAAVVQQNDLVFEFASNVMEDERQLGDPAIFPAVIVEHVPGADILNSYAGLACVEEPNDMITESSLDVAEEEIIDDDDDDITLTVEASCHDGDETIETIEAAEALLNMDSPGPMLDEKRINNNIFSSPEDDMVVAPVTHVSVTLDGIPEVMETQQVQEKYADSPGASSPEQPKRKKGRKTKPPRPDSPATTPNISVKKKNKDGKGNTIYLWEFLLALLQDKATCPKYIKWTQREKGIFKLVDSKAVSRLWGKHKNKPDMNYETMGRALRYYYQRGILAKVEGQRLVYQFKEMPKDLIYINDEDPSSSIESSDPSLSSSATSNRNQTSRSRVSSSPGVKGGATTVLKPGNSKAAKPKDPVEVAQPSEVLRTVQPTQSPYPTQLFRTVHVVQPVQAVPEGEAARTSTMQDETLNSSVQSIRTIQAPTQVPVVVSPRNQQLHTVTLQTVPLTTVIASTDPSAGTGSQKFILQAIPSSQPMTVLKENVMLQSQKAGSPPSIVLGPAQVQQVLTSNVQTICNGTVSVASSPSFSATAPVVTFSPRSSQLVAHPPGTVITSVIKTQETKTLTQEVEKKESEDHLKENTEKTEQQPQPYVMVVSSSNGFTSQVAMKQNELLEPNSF
Sequence of ETV6 (P41212 whole entry): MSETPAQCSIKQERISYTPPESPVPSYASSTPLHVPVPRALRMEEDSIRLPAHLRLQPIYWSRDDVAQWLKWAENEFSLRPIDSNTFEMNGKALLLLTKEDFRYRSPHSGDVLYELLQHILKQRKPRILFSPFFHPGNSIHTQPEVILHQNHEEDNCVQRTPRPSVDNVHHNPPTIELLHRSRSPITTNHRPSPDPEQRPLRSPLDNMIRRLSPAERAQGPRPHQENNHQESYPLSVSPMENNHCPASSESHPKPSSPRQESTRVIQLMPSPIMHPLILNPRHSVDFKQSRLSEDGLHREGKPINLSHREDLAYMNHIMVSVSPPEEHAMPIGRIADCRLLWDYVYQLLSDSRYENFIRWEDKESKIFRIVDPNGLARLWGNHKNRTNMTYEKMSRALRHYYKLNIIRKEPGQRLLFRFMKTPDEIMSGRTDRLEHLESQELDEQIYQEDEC

Q: Which binding signal (FLI1) does the source give for GTATGT here?
A: The binding signal was 1.04 fold enrichment (6-mer frequency, TF over GST control).

Q: What about the binding signal (ELF1) of the same sequence?
A: The binding signal was 1.03 fold enrichment (6-mer frequency, TF over GST control).

Q: And the binding signal (ELK3)?
A: Its binding signal is 1 fold enrichment (6-mer frequency, TF over GST control).

Q: And the binding signal (ETV2)?
A: Its binding signal is 1.02 fold enrichment (6-mer frequency, TF over GST control).

Q: CAGAAG was tested. Which binding signal (HSF1) did it give?
A: Its binding signal is 1.32 fold enrichment (6-mer frequency, TF over GST control).

Q: TCGCGA was tested. Which binding signal (HSF1) did it give?
A: Its binding signal is 1.59 fold enrichment (6-mer frequency, TF over GST control).

Q: GAGAAA was tested. Which binding signal (HSF1) did it give?
A: The binding signal was 1.49 fold enrichment (6-mer frequency, TF over GST control).

Q: For GGGAAT, which binding signal (HSF1) is on record?
A: The binding signal was 1.09 fold enrichment (6-mer frequency, TF over GST control).

Q: What does the source list for AGTTGC?
A: binding signal (FLI1): 1.04 fold enrichment (6-mer frequency, TF over GST control); binding signal (SPI1): 1.07 fold enrichment (6-mer frequency, TF over GST control); binding signal (ELK3): 1.03 fold enrichment (6-mer frequency, TF over GST control); binding signal (ELK4): 1.02 fold enrichment (6-mer frequency, TF over GST control); binding signal (ETV3L): 1.01 fold enrichment (6-mer frequency, TF over GST control); binding signal (ETV7): 1.11 fold enrichment (6-mer frequency, TF over GST control); binding signal (ELF5): 1.02 fold enrichment (6-mer frequency, TF over GST control); binding signal (ETV6): 1.03 fold enrichment (6-mer frequency, TF over GST control)
